Results on 58 compounds are retold here after PubChem BioAssay AID463173 (ICCB-Longwood Screening Facility, Harvard Medical School, 2010).

Among all 52,000 compounds or so, about 1,700 (3.3%) were called active. Many of the other results were omitted from the sample, so actives are more common in it than they were. Values without a mark were called inactive. No stated cut-off is given here; in the data, active means survival mostly below about 52% (no sharp cut-off); inactive means mostly above about 56%.

This experiment relates to Wild type. Description: growth inhibition of S. aureus wild type versus tarO mutant, primary screen, teichoic acid synthesis inhibitors, RN4220, OD600 (AID 463173). Particulars: S. aureus RN4220 wild type/DeltatarO growth, OD600, 18 h, active compounds read low, screened at 18.75 µg/mL (by protocol).
Regarding `COc1cc2nc(SCc3ccc(Cl)cc3)n3nc(CCn4nc(C)cc4C)nc3c2cc1OC`, the survival was 71%.
With `COc1cccc(/C=N/c2nc3ccccc3n2C)c1O` the figure was 106%.
In the case of `COC(=O)c1ccc2c(c1)N(CC(=O)Nc1cccc(C(F)(F)F)c1)C(=O)c1ccccc1S2` it was 77%.
With `COc1cc(Nc2nc3ccc(Cl)cc3nc2-n2nc(C)cc2C)cc(OC)c1` the figure was 93%; with `Cc1oc2ccc(O)c(CN3CCN(C)CC3)c2c1C(=O)Nc1cccc(C(F)(F)F)c1`, 92%.
Consider `CCc1ccccc1NC(=O)c1cc(S(=O)(=O)N2CCC(C)CC2)cn1C`, for which the survival was 22%.
Regarding `O=C1CCSc2ccc(S(=O)(=O)Nc3cccc(C(F)(F)F)c3)cc2N1`, the survival was -4% (active).
In the case of `CCN(CC)CCNC(=O)Cn1ncc2c([nH]c3ccccc32)c1=O` it was 72%; in that of `CCc1ccc(CNC(=O)c2cc3cc(S(=O)(=O)N4CCCCC4)ccc3n2C)cc1`, 47%; in that of `Cc1ccc2oc3c(c(=O)c2c1)C(c1ccccc1F)N(CCCN1CCOCC1)C3=O` (stereo not drawn), 71%.
Take `COc1ccc(-c2cn3c(n2)sc2cc(C(=O)NCCCN4CCCCC4)ccc23)cc1`: the survival was 81%.
In the case of `Cc1cccc(Cn2c(=O)n(CCc3ccccc3)c(=O)c3c(C)c(C)sc32)c1` it was 90%; in that of `CCOc1ccc(NC(=O)c2ccc(NC(=O)N3CCSc4ncccc43)cc2)cc1`, 64%; in that of `COc1cc(C2Nc3ccccc3-c3cc(C)nn32)ccc1O` (stereo not drawn), 139%.
In the case of `COc1cc(OC)c(N(C)C(=O)c2cc3c(s2)-c2ccccc2OC3)cc1Cl` it was 73%; in that of `COc1ccc(OC)c(NC(=O)c2sc3nc4c(cc3c2N)CCCCCC4)c1`, 70%.
Consider `CCCn1cc(S(=O)(=O)c2ccc(CC)cc2)c(=O)c2cc(F)c(N(CC)CC)cc21`, for which the survival is 68%.
In the case of `COc1ccc(C(=O)Nc2nc3ccccc3n2CCOc2ccc(Cl)cc2)cc1` it was 4% (active); in that of `CCc1ccc(OCC(=O)Nc2ccc3c(c2)c2ccccc2n3CC)c(Br)c1`, -6% (active); in that of `Cc1ccc(NC(=O)C(=O)NCC(c2ccc3c(c2)OCO3)N2CCN(c3ccccc3)CC2)cc1` (stereo not drawn), 75%.
With `COc1ccc(C(=O)N(Cc2ccc(N(C)C)cc2)Cc2ccco2)cc1Cl` the figure was 81%; with `O=C(CSc1nc(-c2ccccc2)cc(=O)[nH]1)c1ccccc1`, 119%.
In the case of `COc1cccc(CNC(=O)C(=O)Nc2c3c(nn2-c2ccccc2)CSC3)c1` it was 66%; in that of `Cc1ccc(-c2nc3cc(C(C)C)ccc3o2)cc1NC(=O)c1cccs1`, 72%; in that of `COCCCNc1ncnc2c1cnn2-c1ccc(F)cc1`, 82%.
In the case of `Cc1ccc(NC(=O)CCc2c(C)nc3nc(C)nn3c2C)c(Cl)c1`, the survival was 70%.
With `Cc1ccccc1CNC(=O)c1ccc(Cn2c(SCc3ccccc3)nc3cccnc32)cc1` the figure was -2% (active); with `CCCCn1c(C)nc2ccccc21`, 99%.
`Cc1ccc(-c2nc(CS(=O)(=O)CC(=O)N3CCN(c4cccc(C)c4C)CC3)c(C)o2)cc1`: the survival was 129%.
For `CCc1ccc(CNC(=O)C(C)n2ccc3cc(S(=O)(=O)N4CCCCCC4)ccc32)cc1` (stereo not drawn), the survival was 75%.
With `CCOc1ccc(CNC(=O)CN2C(=O)CCn3nc(-c4cn(C)c5ccccc45)cc32)cc1OC`, the survival was -6% (active).
With `Cc1ccc(-n2ncc3c(N(CC(C)C)CC(C)C)ncnc32)c(C)c1` the figure was 71%; with `CCN(CC)c1ccc(C2Nc3ccccc3-c3cc(C)nn32)cc1` (stereo not drawn), -1% (active).
In the case of `CC(=O)NC1Sc2ccccc2N=C1c1ccccc1` (stereo not drawn) it was 112%; in that of `Cc1ccc(S(=O)(=O)C(=O)Nc2cccc3nsnc23)cc1`, 93%.
In the case of `Cc1ccc(C(C(=O)NC2CCCCC2)N(C)Cc2ccccc2)cc1` (stereo not drawn) it was -1% (active); in that of `Cc1ccc(CN(C(=O)COc2cc(C)c(Cl)c(C)c2)c2ccccn2)o1`, 78%; in that of `COc1ccc(-c2nc(C)c(CCNC(=O)c3cc(OC)c(OC)c(OC)c3)s2)cc1OC`, 57%.
On to `COC(=O)c1nnn(-c2cccc(C)c2)c1C(=O)OC`, for which the survival was 77%.
In the case of `Cc1ccc(CNC(=O)CSc2nc3ccccc3nc2Cc2ccc(C)cc2)cc1` it was 78%; in that of `CCOc1ccc(N(C)S(=O)(=O)c2ccc3c(c2)CCCN3C(C)=O)cc1`, 75%.
In the case of `Cc1oc2ncnc(N3CCCCC3)c2c1C(=O)NCC1CCN(Cc2ccc(F)cc2)CC1` it was 90%; in that of `CCOc1ccccc1NC(=O)Cn1c(=O)ccc2cc(S(=O)(=O)N3CCCC3)ccc21`, -3% (active); in that of `CCOC(=O)CSc1ncnc2sc3c(c12)CCC3`, 100%.
`Cc1cccc(C)c1OCCn1c(C2CC(=O)N(Cc3ccc(F)cc3)C2)nc2ccccc21` (stereo not drawn): the survival was -4% (active).
With `COc1ccc(OC)c(-n2cnc3cc(C(=O)NC4CCCC4)ccc32)c1` the figure was 72%; with `CCc1cccc(-n2c(C)nc3c(cnn3-c3ccc(Cl)cc3)c2=O)c1`, -2% (active); with `O=C(NCc1ccccc1Cl)c1cc2c(s1)-c1ccccc1SC2`, 74%.
With `Cc1nnc(N2C(=O)c3oc4ccccc4c(=O)c3C2c2ccc(F)cc2)s1` (stereo not drawn) the figure was 79%.
In the case of `COc1ccc(CCNC(=O)CCc2c(C)c3cc4c(C)coc4cc3oc2=O)cc1` it was 90%; in that of `COc1cc(NC(=O)C2CCN(c3nc4ccccc4nc3C(F)(F)F)CC2)cc(OC)c1`, 78%.
Turning to `CCCCc1nc2ccccc2n1CC(=O)N(COCC)c1c(C)cccc1CC`, the survival is -1% (active).
On to `COC(=O)c1c(NC(=O)CCCOc2cccc(C)c2)sc2c1CCC(C)C2` (stereo not drawn), for which the survival was 4% (active).
In the case of `CCOc1ccc(NC(=O)CCc2c(C)nc3cc(-c4ccccc4OC)nn3c2C)cc1` it was 76%; in that of `C=CCc1ccccc1OCC(O)CN1CCN(c2ccccc2)CC1` (stereo not drawn), 54%; in that of `Cc1ccc(NS(=O)(=O)c2ccc3nc(-c4ccccc4)[nH]c3c2)c(Br)c1`, 63%.
With `CCN(CC)C(=O)c1ccc2c(c1)N(Cc1c(F)cccc1Cl)C(=O)c1ccccc1S2` the figure was 16% (active).
In the case of `COC(=O)c1ccc(NC(=O)CCCC(=O)OCC(=O)c2ccc(Cl)cc2)cc1` it was 87%.
